HT1080-NT tox = kills 2HG-producing HT-1080-NT fibrosarcoma cells; HT-1080-NT fibrosarcoma viability, CellTiter-Glo ATP luminescence, 48 h; Potency, µM (top dose mostly 46.1 µM), most hits filed as cytotoxic; hit rate 1.6% among 360,000;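 further: NT is the 2HG producing partner of a matched IDH1 knockdown line; nearly all actives have a fitted effect of over 55% in size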
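Fibrosarcoma NT cells, 750 per well in 5% FBS RPMI, were exposed to compound for 48 hours. Viability: CellTiter-Glo luminescence.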
KB-3-1 tox = KB-3-1 parental cell cytotoxicity; KB-3-1 viability, CellTiter-Glo ATP luminescence, 72 h; Potency, µM (titrated, usually from 46.1 µM), actives largely listed as cytotoxic; hit rate 1.4% among 400,000; further: nearly all actives have a fitted effect of over 60% in size
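Multi-concentration cytotoxicity screen in KB-3-1 cells grown in DMEM lacking phenol red with 10% FBS. After 72 h at 37 °C with compound, ATP-dependent luminescence was recorded.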
KB-V1 cytotox = KB-V1 MDR subline cytotoxicity; KB-V1 MDR cells viability, CellTiter-Glo, 72 h; AID 1347076; Potency, µM (top dose mostly 46.1 µM), usual class: cytotoxic; hit rate 3.4% among 400,000; further: nearly all actives have a fitted effect of over 60% in size
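KB-V1 cells (P-gp-expressing MDR subline of KB-3-1) in phenol-red-free DMEM with 10% FBS were exposed to library compounds over a concentration series for 72 h at 37 degrees C. Viability read by CellTiter-Glo luminescence; concentration-effect curves fitted after normalization.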
HT1080 IDH1KD tx = HT-1080 IDH1 knockdown cell toxicity (counter line); Potency, µM (highest dose often 46.1 µM), most hits filed as cytotoxic; HT-1080 IDH1 knockdown viability, ATP luminescence, 48 h; AID 686971; hit rate 2% among 360,000
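Using the IDH1-knockdown HT-1080 line run in the same batch and compound series as the NT line, viability after 48 h at 37 °C was determined by CellTiter-Glo luminescence and expressed as % activity.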
MCF10A rerep = DNA re-replication induction in MCF 10a cells. hit rate 2.9% among 350,000. AID 624296. MCF 10A DNA re-replication, Hoechst nuclear intensity, 48 h. Potency, µM (doses to about 46.1 µM), actives largely listed as activators; further: nearly all actives have a fitted effect of over 50% in size
SW480 rereplic = DNA re-replication induction in SW480 cells; AID 624297; hit rate 1.8% among 340,000; Potency, µM (series often up to 46.1 µM), actives largely listed as activators; SW480 DNA re-replication, Hoechst DNA content imaging, 48 h; further: nearly all actives have a fitted effect of over 55% in size
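Per well, 250 cells were exposed to pinned compound for 48 hr. Nuclear DNA was visualised with Hoechst (40 min, 37 C) and total object intensity recorded by fluorescence scanning.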
Hits are given with their value; [ ] = another dose, or the depositor's remark. Most compounds without a hit are left out; they make up all but 7.9% or so of the library. The call rests on the fitted dose curve; in most records, active means well fitted curve in the direction sought with a large enough effect; inconclusive means small, poorly fitted or top-dose-only effect, or another doubt; inactive means no such curve, though single readings can be large; an effect the other way counts as inactive or inconclusive.

For CC(C)N1CCC(N2CCN(C3CCCC3)CC2CCO)CC1 (stereo not given) the results were HT1080-NT tox inactive, KB-3-1 tox inactive, KB-V1 cytotox inactive, HT1080 IDH1KD tx inactive, MCF10A rerep inactive and SW480 rereplic inactive.
For COc1ccc(C(=O)Nn2c(SCC(=O)c3ccc(Cl)cc3)nc3ccccc3c2=O)cc1 the results were HT1080-NT tox inconclusive, KB-3-1 tox inactive, KB-V1 cytotox 5.8µM, HT1080 IDH1KD tx inconclusive, MCF10A rerep inactive and SW480 rereplic inactive.
COCC(=O)N1CCC2CC1c1c(-c3ccc(C(F)(F)F)cc3)cccc12 (stereo not given) was read as HT1080-NT tox inactive, KB-3-1 tox inactive, KB-V1 cytotox inactive, HT1080 IDH1KD tx inactive, MCF10A rerep inactive and SW480 rereplic inactive[9.22 µM].
For Cc1ccc(NC(=S)N/N=C/c2c(C)[nH]c3ccccc23)cc1 the results were HT1080-NT tox inconclusive, KB-3-1 tox inactive, KB-V1 cytotox inactive, HT1080 IDH1KD tx inconclusive, MCF10A rerep 18µM and SW480 rereplic inconclusive.
Screening COc1ccc(-c2noc(CNC(=O)c3cc(OC)c(OC)c(OC)c3)n2)cc1 returned KB-3-1 tox inactive and KB-V1 cytotox inactive.
Screening Cc1ccc(C)c(NC(=O)c2cc(=O)c3ccccc3o2)c1 returned HT1080-NT tox inactive, KB-3-1 tox inactive, KB-V1 cytotox 15µM, HT1080 IDH1KD tx inactive, MCF10A rerep inconclusive and SW480 rereplic inactive.
`Cc1cccc(N2CCN(C(=O)C3CCN(S(=O)(=O)c4ccc5c(c4)oc(=O)n5C)CC3)CC2)c1C` gave KB-3-1 tox inactive and KB-V1 cytotox inactive.
For COc1ccc(C=C2NC(=O)NC2=O)cc1O the results were HT1080-NT tox inactive, KB-3-1 tox inactive, KB-V1 cytotox inactive and HT1080 IDH1KD tx inactive.
For O=C(COc1ccc(Cl)cc1Br)NCC(c1ccco1)N1CCCC1 (stereo not given) the results were HT1080-NT tox inactive, KB-3-1 tox inactive, KB-V1 cytotox 5.8µM, HT1080 IDH1KD tx inactive, MCF10A rerep inactive and SW480 rereplic inactive.
For CCCCOc1ccccc1NC(=O)Cn1c(-c2cncs2)nc2ccccc21 the results were KB-3-1 tox inactive and KB-V1 cytotox inactive.
For O=C(Nc1ccc2c(c1)CCC2)c1cccc(OC(F)F)c1 the results were HT1080-NT tox inactive, KB-3-1 tox inactive, KB-V1 cytotox inactive, HT1080 IDH1KD tx inactive, MCF10A rerep inactive and SW480 rereplic inactive.
For O=C(O)c1cccc(N/N=C/c2cc(Br)cc(Br)c2O)c1 the results were HT1080-NT tox inactive, KB-3-1 tox inactive, KB-V1 cytotox inactive, HT1080 IDH1KD tx inactive and MCF10A rerep inactive.
For C(=C\c1ccco1)/C1=NN(c2ccccc2)C(c2ccco2)C1 (stereo not given) the results were HT1080-NT tox inactive, KB-3-1 tox inactive, KB-V1 cytotox inconclusive, HT1080 IDH1KD tx inactive, MCF10A rerep 2.06µM and SW480 rereplic 2.31µM.
O=C(O)c1ccccc1C=NNc1ccc([N+](=O)[O-])cn1 was read as HT1080-NT tox inconclusive, KB-3-1 tox inactive, KB-V1 cytotox inactive, HT1080 IDH1KD tx inactive, MCF10A rerep inactive and SW480 rereplic inactive.
`CC(C)(C)c1ccc(C(=O)N2CCN(c3ccc(N4CCOCC4)nn3)CC2)cc1` gave HT1080-NT tox inactive, KB-3-1 tox inactive, KB-V1 cytotox inconclusive, HT1080 IDH1KD tx inactive, MCF10A rerep inactive and SW480 rereplic inactive.
Screening COc1ccccc1NS(=O)(=O)c1ccc(C)c(NS(=O)(=O)c2cc(NC(C)=O)ccc2OC)c1 returned HT1080-NT tox inactive, KB-3-1 tox inactive, KB-V1 cytotox inactive, HT1080 IDH1KD tx inactive, MCF10A rerep inactive and SW480 rereplic inactive.
For O=S(=O)(Cc1cc(Cl)nc(-c2ccccc2)n1)c1ccccc1 the results were HT1080-NT tox inactive, KB-3-1 tox inactive, KB-V1 cytotox inactive, HT1080 IDH1KD tx inconclusive, MCF10A rerep 20.6µM and SW480 rereplic inconclusive.
CC(NC(=O)c1ccccc1NC(=O)CN1CCc2ccccc2C1)c1ccccc1 (stereo not given) was read as HT1080-NT tox inactive, KB-3-1 tox inconclusive, KB-V1 cytotox 18µM, HT1080 IDH1KD tx inactive, MCF10A rerep 26µM and SW480 rereplic inconclusive.
